Assay outcomes deposited in PubChem BioAssay by National Center for Advancing Translational Sciences (NCATS).
The entries come from a sample that favours hits as a whole.
Methyltransferases: Primary Screen for Target Class Profiling of Small Molecule Inhibitors of Methyltransferases; purified enzyme, MTase-Glo SAH luminescence; stronger effect = lower value; calls only at 40 µM; hit rate 3.9% among 25,000; call rule not given here
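Each enzyme was reacted with SAM and its substrate, with compounds tested once at 40 uM; SAH formed was read by MTase-Glo luminescence.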
Each line names hits and unclear results; the compound was inactive in the other large screens; ! = not confirmed by another sample.

O=C(CCc1nnc2n(Cc3ccccc3Cl)c(=O)c3ccccc3n12)N1CCN(C2CCCCC2)CC1	none
Cc1cc(NC(=O)CN(C)S(=O)(=O)c2ccc3[nH]c4c(c3c2)CCCC4)ccc1Br	none
CN1CCC(CNc2ccc3ncc(-c4cccc(OC(F)(F)F)c4)n3n2)CC1	Methyltransferases active!
CCC1CCCCN1S(=O)(=O)c1ccc2c(c1)n(C)c(=O)n2C (stereo not drawn)	none
Nc1c(NC/C=C\COc2cc(CN3CCCCC3)ccn2)c(=O)c1=O	Methyltransferases active
COc1ccc(C(=O)N(Cc2ccccc2)S(=O)(=O)c2ccc3c(c2)n(C)c(=O)n3C)cc1	none
CCOc1ccc(C2c3cccn3-c3sc4c(c3CN2C(=O)Nc2ccccc2F)CCCC4)cc1 (stereo not drawn)	none
COc1cc(/C=C/C(=O)OC2CC(C)=C(C(=O)O)/C2=C/CO[C@@H]2O[C@H](CO)[C@@H](O)[C@H](O)[C@H]2O)ccc1O (stereo partly drawn)	none
CCC(C)NC(=O)Cn1nc2n(Cc3ccccc3)c(=O)c3ccc(C(=O)NC(C)C)cc3n2c1=O (stereo not drawn)	none
Cc1ccccc1CN1C(=O)c2nc3ccccc3n2CC1(C)C(=O)NC1CCCCC1 (stereo not drawn)	none
Nc1nc2ccc(Cl)cc2c2nc(-c3ccco3)nn12	none
CCOc1ccccc1CN1C(=O)c2c(C(=O)OC)ncn2CC1(C)C(=O)NCc1ccccc1 (stereo not drawn)	none
CCCn1c(=O)c2ccc(C(=O)NC(C)C)cc2n2c(=O)n(CC(=O)NC(C)CC)nc12 (stereo not drawn)	none
O=C(Cn1c(=O)oc2cc(S(=O)(=O)N3CCCC3)ccc21)Nc1ccccc1F	none
CN1CCN(Cc2ccc(NC(=O)Cc3ccc(Oc4cc(NC(=O)C5CC5)ncn4)cc3)cc2C(F)(F)F)CC1	Methyltransferases active
CCOC(=O)c1cnc2ccc(Br)cc2c1Nc1cccc(C(C)=O)c1	none
COc1ccc2cc3n(c2c1)CC(C)(C(=O)NCC1CCCO1)N(Cc1ccccc1OC)C3=O (stereo not drawn)	none
CCCCNc1nc2c(S(=O)(=O)c3cc(C)ccc3C)nnn2c2ccccc12	none
CCCN1C(=O)c2c(C(=O)NCCc3ccc(Cl)cc3)ncn2CC1(C)C(=O)NCc1ccc(F)cc1 (stereo not drawn)	none
CCCN1C(=O)c2c(C(=O)NCc3cccc(OC)c3)ncn2CC1(C)C(=O)NCc1ccc(OC)cc1 (stereo not drawn)	none
COc1ccc(OC)c(-c2nnc3n(Cc4ccccc4)c(=O)c4ccccc4n23)c1	none
CCOc1cccc(NC(=O)c2ccc(N3CCCC3)c(C(F)(F)F)c2)c1	none
CC(=O)Nc1c2n(c3ccccc13)CC(C)(C(=O)NC1CCCC1)N(C1CCC(C)CC1)C2=O (stereo not drawn)	none
Fc1ccc2[nH]ccc2c1-c1nc(N2CCOCC2)c2sc(CN3CCN(CC4CC4)CC3)cc2n1	Methyltransferases active
CCCn1c(=O)c2ccc(C(=O)NC3CCCC3)cc2n2c(=O)n(CC(=O)NCc3ccc(C)cc3)nc12	none
CC1(C(=O)NC2CCCC2)Cn2c(c(-n3cccc3)c3ccccc32)C(=O)N1CCc1cccs1 (stereo not drawn)	none
CCCSCCCN1C(=O)c2cc3sc(CC)cc3n2CC1(C)C(=O)NC1CCC(C)CC1 (stereo not drawn)	none
COC(=O)c1ccc(O[C@@H]2O[C@H](CO)[C@@H](O)[C@H](O)[C@H]2O)c(OC)c1	none
C=CCn1c(=O)c2ccc(C(=O)NC(C)CC)cc2n2c(=O)n(CC(=O)Nc3ccccc3C)nc12 (stereo not drawn)	none
O=C(NCCCCCCNC(=O)c1cccnc1)c1cccnc1	none
C=C(C)[C@H]1C[C@@H](O)C(=C)CC[C@@H](O)C(=C)[C@@H](O)C1	Methyltransferases active
C=C1C(=O)OC2/C=C(\CO)CC/C=C(\C=O)C(OC)C(OC(=O)C(C)CC)C12 (stereo not drawn)	Methyltransferases active
COc1ccccc1CNC(=O)C1(C)Cn2c(cc3ccccc32)C(=O)N1Cc1cccnc1 (stereo not drawn)	none
COc1cc(C(O)C(CO)Oc2ccc(CCCO[C@@H]3O[C@@H](C)[C@H](O)[C@@H](O)[C@H]3O)cc2OC)ccc1O (stereo partly drawn)	Methyltransferases active
Nc1ncnc2c1c(-c1ccc(Oc3ccccc3)cc1)nn2[C@@H]1CCCNC1	Methyltransferases active
CC(=O)N1CCN(C(=O)c2ccc3oc(-c4ccncc4Cl)nc3c2)CC1	none
O=C(CCCc1nnc2n3nc(-c4ccccc4)nc3c3ccccc3n12)N1CCC(N2CCCCC2)CC1	Methyltransferases active
O=C(Cn1nc2nc(Nc3ccc(F)cc3)ccn2c1=O)Nc1cc(F)ccc1F	none
C=CC(=O)Nc1ccc(CN2C(=O)N(c3cc(OC)cc(OC)c3)Cc3cnc(Nc4ccc(N5CCN(C)CC5)cc4)nc32)cc1	Methyltransferases active
COc1ccccc1NC(=O)Cn1nc2n(Cc3ccccc3)c(=O)c3ccccc3n2c1=O	none
CC1(C(=O)NC2CCCC2)Cn2c(ccc2-c2ccco2)C(=O)N1CCc1ccccc1 (stereo not drawn)	none
Cc1cc2c(cc3n2CC(C)(C(=O)NC2CCCCCC2)N(CCC(C)C)C3=O)o1 (stereo not drawn)	none
CC(=O)O[C@@H]1[C@H](O[C@@H]2O[C@H](CO)[C@@H](O)[C@H](O)[C@H]2O)[C@@H](O[C@@H]2O[C@@H](C)[C@H](O)[C@@H](O[C@@H]3O[C@H](CO)[C@@H](O)[C@H](O)[C@H]3O)[C@H]2O)[C@H](OC(=O)C23CCC4(C)C(=CCC5C6(C)CC(O)C(O[C@@H]7O[C@H](C(=O)O)[C@@H](O)[C@H](O)[C@H]7O)C(C)(C(=O)O)C6CCC54C)C2CC(C)(C)CC3O)O[C@@H]1C (stereo partly drawn)	none
